Test results published in ChEMBL document CHEMBL1961873, “Compounds: GSK PKIS; Assays: Nanosyn kinase panel” (2012).

What was measured:
[1] = biological target: Protein kinase C gamma type (Homo sapiens) (UniProt P05129); conditions: at 1 µM;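 note: each value is an averaged percent inhibition of the enzyme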
[2] = biological target: T1, Protein kinase C iota type (Homo sapiens) (UniProt P41743); conditions: at 0.1 µM
T1 sequence (whole entry): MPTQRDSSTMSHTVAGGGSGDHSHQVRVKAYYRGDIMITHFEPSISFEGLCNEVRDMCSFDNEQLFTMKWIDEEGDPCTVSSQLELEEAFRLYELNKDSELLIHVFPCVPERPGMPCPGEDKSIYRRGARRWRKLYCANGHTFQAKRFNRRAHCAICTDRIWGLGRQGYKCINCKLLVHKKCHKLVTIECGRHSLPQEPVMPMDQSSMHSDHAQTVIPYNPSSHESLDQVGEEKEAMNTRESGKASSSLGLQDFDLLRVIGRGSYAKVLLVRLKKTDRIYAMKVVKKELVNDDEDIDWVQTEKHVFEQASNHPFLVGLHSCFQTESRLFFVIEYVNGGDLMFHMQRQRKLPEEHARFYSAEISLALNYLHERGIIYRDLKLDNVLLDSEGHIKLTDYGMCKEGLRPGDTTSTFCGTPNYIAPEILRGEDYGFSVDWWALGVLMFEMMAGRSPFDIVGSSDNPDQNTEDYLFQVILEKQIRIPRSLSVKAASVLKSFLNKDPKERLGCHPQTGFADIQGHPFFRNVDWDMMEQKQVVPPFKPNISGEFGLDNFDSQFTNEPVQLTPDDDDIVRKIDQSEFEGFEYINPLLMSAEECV

[3] = biological target: T1, Protein kinase C iota type (Homo sapiens); conditions: at 1 µM
[4] = biological target: Protein kinase C theta type (Homo sapiens) (UniProt Q04759); conditions: at 0.1 µM
[5] = biological target: Protein kinase C theta type (Homo sapiens) (UniProt Q04759); conditions: at 1 µM
[6] = biological target: Protein kinase C beta type (Homo sapiens) (UniProt P05771); conditions: at 0.1 µM
[7] = biological target: Protein kinase C beta type (Homo sapiens) (UniProt P05771); conditions: at 1 µM
[8] = biological target: T2, Serine/threonine-protein kinase D1 (Homo sapiens) (UniProt Q15139); conditions: at 0.1 µM
T2 sequence (whole entry): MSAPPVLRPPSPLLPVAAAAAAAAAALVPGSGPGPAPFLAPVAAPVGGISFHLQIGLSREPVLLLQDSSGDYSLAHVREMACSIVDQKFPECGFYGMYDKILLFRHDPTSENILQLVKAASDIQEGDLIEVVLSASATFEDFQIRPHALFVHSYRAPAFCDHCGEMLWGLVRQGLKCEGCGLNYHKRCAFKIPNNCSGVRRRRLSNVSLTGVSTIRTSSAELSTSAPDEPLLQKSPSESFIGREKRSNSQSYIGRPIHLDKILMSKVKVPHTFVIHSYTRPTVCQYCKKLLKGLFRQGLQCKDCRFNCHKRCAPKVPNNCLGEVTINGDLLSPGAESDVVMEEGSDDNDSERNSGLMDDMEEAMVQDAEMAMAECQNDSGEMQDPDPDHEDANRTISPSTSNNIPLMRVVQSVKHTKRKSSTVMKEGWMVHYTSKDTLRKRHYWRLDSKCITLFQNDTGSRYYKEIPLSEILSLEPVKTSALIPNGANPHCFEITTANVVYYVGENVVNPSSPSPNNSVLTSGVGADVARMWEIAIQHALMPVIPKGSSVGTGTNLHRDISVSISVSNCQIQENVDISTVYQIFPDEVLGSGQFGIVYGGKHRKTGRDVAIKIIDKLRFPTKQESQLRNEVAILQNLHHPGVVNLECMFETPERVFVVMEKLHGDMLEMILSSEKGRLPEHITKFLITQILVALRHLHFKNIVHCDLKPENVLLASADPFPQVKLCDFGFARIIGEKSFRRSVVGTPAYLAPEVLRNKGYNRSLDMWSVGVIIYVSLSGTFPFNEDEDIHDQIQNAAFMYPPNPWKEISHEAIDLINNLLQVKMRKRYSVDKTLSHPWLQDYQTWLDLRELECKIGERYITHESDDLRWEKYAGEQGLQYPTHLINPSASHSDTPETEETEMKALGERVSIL

[9] = biological target: T2, Serine/threonine-protein kinase D1 (Homo sapiens); conditions: at 1 µM
[10] = biological target: T3, Serine/threonine-protein kinase D2 (Homo sapiens) (UniProt Q9BZL6); conditions: at 0.1 µM
T3 sequence (whole entry): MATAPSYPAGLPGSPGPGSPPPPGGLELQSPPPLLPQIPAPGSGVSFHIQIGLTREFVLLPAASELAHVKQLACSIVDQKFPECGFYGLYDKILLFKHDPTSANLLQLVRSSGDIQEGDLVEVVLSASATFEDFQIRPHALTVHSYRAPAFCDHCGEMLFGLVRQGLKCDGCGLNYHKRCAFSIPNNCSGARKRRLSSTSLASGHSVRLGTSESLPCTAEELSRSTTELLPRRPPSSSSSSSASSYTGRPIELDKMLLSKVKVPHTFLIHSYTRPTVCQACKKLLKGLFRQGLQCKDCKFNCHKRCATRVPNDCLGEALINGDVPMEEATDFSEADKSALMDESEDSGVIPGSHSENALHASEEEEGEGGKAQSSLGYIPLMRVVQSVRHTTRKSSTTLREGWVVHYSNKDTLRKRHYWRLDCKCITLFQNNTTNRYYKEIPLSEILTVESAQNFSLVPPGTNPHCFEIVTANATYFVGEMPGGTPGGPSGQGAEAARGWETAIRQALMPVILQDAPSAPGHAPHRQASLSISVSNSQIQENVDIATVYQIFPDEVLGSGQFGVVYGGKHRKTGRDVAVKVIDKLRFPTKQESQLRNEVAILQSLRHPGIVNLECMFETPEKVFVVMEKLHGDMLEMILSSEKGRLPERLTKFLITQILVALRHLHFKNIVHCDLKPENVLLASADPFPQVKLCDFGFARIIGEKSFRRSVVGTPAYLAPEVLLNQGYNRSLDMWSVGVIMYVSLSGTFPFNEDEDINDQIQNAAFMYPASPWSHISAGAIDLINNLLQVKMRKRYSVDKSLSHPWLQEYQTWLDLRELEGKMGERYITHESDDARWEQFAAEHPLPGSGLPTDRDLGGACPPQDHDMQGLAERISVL

[11] = biological target: T3, Serine/threonine-protein kinase D2 (Homo sapiens); conditions: at 1 µM
[12] = biological target: T4, Serine/threonine-protein kinase D3 (Homo sapiens) (UniProt O94806); conditions: at 0.1 µM
T4 sequence (whole entry): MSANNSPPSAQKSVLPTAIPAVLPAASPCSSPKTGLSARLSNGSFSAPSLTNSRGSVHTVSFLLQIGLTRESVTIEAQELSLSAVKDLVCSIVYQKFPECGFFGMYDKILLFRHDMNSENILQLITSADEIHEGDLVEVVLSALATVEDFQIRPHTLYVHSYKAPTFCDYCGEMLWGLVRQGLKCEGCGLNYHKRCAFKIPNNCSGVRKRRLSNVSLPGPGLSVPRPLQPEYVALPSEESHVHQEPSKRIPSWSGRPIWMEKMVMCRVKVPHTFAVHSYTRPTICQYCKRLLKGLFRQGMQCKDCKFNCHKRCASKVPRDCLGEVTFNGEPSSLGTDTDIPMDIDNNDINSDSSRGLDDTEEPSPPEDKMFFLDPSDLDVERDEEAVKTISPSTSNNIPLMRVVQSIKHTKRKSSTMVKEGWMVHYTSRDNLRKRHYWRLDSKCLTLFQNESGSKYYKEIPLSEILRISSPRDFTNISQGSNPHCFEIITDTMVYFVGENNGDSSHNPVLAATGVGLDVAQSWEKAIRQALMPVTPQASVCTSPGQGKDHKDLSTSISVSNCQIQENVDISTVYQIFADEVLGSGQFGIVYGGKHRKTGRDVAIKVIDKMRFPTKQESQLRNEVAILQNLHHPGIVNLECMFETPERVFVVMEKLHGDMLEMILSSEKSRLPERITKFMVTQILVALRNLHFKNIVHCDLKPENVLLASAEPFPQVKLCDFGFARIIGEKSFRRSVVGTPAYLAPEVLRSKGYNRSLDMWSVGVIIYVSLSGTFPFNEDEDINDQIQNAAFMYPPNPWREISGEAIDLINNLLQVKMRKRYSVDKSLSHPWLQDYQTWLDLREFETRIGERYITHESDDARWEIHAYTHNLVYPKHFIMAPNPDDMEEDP

[13] = biological target: T4, Serine/threonine-protein kinase D3 (Homo sapiens); conditions: at 1 µM
[14] = biological target: T5, cGMP-dependent protein kinase 1 (Homo sapiens) (UniProt Q13976); conditions: at 0.1 µM
T5 sequence (whole entry): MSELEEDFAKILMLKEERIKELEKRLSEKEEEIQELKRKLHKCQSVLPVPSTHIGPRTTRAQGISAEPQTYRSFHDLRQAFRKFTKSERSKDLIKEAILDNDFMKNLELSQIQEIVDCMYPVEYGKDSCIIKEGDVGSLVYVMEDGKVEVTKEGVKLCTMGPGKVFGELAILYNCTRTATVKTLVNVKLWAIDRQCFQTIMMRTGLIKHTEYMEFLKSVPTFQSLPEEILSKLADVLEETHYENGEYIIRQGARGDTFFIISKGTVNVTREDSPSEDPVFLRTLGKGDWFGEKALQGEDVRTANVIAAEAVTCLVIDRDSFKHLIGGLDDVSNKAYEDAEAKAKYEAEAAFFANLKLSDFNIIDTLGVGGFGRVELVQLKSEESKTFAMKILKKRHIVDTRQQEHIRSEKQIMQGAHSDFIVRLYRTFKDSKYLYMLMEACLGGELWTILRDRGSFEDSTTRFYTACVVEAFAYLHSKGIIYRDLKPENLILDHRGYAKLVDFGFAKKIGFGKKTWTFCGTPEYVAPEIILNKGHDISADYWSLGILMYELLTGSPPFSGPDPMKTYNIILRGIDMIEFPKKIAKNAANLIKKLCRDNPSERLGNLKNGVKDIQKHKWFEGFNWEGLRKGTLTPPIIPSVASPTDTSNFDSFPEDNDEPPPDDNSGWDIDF

[15] = biological target: T5, cGMP-dependent protein kinase 1 (Homo sapiens); conditions: at 1 µM
[16] = biological target: T6, cGMP-dependent protein kinase 2 (Homo sapiens) (UniProt Q13237); conditions: at 0.1 µM
T6 sequence (whole entry): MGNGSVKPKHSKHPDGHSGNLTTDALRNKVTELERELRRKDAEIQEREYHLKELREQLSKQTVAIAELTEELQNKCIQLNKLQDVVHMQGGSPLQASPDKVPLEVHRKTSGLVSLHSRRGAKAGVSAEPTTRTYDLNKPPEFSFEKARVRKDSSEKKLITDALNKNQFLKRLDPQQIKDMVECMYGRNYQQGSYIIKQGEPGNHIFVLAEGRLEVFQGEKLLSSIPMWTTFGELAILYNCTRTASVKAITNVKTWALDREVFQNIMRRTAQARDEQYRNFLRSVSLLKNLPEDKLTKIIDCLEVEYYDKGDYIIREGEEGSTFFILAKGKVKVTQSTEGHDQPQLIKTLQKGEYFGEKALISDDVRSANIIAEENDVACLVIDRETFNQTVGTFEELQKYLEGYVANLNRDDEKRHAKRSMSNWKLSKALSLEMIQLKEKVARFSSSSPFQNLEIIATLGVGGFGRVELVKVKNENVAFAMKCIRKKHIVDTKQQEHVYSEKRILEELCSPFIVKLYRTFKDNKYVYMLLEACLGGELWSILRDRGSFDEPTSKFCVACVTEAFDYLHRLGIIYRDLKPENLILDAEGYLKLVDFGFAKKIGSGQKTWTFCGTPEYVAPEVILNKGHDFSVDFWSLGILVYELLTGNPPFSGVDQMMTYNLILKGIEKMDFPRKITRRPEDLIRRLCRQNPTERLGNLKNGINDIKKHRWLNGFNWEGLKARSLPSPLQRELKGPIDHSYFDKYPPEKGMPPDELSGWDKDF

[17] = biological target: T6, cGMP-dependent protein kinase 2 (Homo sapiens); conditions: at 1 µM
[18] = biological target: T7, cAMP-dependent protein kinase catalytic subunit PRKX (Homo sapiens) (UniProt P51817); conditions: at 0.1 µM
T7 sequence (whole entry): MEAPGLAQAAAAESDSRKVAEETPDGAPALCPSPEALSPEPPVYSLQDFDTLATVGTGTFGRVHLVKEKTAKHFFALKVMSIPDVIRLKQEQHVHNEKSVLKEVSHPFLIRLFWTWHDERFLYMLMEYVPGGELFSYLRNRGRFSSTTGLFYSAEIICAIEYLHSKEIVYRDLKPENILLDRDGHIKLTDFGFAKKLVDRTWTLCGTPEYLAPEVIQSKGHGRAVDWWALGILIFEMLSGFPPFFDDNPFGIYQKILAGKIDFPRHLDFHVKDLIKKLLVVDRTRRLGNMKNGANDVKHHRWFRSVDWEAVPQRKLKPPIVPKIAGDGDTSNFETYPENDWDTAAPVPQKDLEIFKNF

[19] = biological target: T7, cAMP-dependent protein kinase catalytic subunit PRKX (Homo sapiens); conditions: at 1 µM
[20] = biological target: Rho-associated protein kinase 1 (Homo sapiens) (UniProt Q13464); conditions: at 0.1 µM;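 note: values are mean percent inhibition of ROCK1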
Sequence of Rho-associated protein kinase 1 (Homo sapiens) (Q13464 2-1354 limits assumed): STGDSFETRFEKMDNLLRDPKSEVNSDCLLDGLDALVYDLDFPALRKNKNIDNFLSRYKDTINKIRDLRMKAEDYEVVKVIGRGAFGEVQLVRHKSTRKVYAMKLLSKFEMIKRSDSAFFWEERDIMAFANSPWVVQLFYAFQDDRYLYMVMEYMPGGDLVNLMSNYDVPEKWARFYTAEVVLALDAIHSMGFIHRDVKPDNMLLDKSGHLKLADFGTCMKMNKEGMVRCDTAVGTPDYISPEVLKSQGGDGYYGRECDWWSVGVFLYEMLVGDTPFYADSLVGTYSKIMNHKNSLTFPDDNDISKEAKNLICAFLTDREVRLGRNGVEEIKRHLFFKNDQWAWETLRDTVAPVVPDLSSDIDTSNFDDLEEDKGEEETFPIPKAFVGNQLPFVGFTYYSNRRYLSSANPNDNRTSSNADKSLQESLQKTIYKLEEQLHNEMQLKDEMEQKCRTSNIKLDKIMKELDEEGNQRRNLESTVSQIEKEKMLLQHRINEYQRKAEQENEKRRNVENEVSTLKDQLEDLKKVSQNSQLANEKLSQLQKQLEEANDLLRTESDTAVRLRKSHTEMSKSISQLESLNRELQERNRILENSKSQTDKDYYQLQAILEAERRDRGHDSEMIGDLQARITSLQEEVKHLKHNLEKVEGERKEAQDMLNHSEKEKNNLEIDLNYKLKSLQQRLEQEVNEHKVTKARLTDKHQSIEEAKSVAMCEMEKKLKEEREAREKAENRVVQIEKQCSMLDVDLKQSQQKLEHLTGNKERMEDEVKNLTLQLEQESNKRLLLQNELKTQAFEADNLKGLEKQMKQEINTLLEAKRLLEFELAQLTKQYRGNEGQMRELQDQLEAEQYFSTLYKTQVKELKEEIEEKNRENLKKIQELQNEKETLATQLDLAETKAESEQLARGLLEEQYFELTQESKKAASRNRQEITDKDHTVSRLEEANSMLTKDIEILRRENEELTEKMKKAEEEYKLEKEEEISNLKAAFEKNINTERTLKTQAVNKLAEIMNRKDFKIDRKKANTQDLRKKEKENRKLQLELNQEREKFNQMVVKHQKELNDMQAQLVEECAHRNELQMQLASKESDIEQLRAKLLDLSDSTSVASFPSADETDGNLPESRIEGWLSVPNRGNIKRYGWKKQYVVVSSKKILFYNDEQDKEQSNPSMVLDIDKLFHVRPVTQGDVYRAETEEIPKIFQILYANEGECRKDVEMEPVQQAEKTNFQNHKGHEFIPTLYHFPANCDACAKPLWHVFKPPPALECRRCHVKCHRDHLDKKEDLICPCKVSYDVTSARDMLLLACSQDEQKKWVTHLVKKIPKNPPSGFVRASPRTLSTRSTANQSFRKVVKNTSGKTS

Sequence of Protein kinase C theta type (Homo sapiens) (Q04759 whole entry, looked up): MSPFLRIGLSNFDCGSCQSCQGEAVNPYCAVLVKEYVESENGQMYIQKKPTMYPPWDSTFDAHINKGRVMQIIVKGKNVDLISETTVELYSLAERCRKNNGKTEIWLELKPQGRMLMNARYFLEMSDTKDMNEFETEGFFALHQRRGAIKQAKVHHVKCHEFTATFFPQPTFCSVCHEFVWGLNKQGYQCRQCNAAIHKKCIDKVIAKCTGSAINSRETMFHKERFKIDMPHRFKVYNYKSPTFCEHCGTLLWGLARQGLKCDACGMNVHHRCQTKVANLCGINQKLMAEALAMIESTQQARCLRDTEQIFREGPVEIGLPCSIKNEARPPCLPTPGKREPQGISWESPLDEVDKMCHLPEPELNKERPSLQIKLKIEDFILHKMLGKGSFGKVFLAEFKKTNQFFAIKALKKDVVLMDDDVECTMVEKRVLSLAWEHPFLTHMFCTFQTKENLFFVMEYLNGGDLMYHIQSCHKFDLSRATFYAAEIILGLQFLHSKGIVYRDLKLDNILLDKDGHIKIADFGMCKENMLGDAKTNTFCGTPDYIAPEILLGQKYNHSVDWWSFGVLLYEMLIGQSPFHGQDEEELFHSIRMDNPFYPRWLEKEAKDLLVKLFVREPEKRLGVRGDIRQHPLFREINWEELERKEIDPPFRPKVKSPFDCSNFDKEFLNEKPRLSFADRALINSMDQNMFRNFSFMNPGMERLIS
Sequence of Protein kinase C beta type (Homo sapiens) (P05771 2-671 limits assumed): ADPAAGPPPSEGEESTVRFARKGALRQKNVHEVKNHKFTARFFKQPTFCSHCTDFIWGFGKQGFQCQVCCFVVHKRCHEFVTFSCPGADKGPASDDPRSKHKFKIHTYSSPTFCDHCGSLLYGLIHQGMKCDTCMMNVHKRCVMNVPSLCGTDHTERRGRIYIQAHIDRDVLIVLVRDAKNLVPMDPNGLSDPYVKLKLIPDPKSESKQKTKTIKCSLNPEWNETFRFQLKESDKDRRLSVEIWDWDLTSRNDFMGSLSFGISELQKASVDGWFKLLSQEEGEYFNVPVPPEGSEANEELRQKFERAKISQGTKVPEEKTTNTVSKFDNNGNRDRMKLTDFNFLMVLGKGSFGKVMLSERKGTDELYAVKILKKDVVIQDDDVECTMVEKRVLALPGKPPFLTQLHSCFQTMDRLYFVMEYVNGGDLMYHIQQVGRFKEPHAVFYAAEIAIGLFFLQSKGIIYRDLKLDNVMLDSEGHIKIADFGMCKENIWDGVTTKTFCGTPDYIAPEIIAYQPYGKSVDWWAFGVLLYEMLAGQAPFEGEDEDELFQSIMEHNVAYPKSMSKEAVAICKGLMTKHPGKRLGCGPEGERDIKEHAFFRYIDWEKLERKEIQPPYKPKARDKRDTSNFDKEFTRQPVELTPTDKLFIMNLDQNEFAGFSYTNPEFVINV

Nc1nccc(C#Cc2cncnc2Nc2ccc(OCc3cccc(F)c3)c(Cl)c2)n1
inhibition [1]: 4.21%
inhibition [2]: 1.86%
inhibition [3]: 3.2%
inhibition [4]: 2.44%
inhibition [5]: 1.22%
inhibition [6]: 0.73%
inhibition [7]: 1.49%
inhibition [8]: 3.68%
inhibition [9]: 6.75%
inhibition [10]: 4.56%
inhibition [11]: 5.62%
inhibition [12]: 5.15%
inhibition [13]: 5.74%
inhibition [14]: 2.37%
inhibition [15]: 5.43%
inhibition [16]: 1.99%
inhibition [17]: 7.43%
inhibition [18]: 0.49%
inhibition [19]: -0.22%
inhibition [20]: 0.91%

C[C@@H](Oc1cc(-n2cnc3ccc(OCC4CCN(C)CC4)cc32)sc1C(N)=O)c1ccccc1C(F)(F)F
inhibition [1]: 7.81%
inhibition [2]: -1.38%
inhibition [3]: 0.4%
inhibition [4]: 2.09%
inhibition [5]: 19.4%
inhibition [6]: 2.07%
inhibition [7]: 18.8%
inhibition [8]: -0.56%
inhibition [9]: 12.1%
inhibition [10]: 2.29%
inhibition [11]: 22.1%
inhibition [12]: -0.13%
inhibition [13]: 16.9%
inhibition [14]: -2.23%
inhibition [15]: 0.25%
inhibition [16]: -1.61%
inhibition [17]: 0.31%
inhibition [18]: -0.03%
inhibition [19]: -1.15%
inhibition [20]: 0.29%

C[C@@H](Oc1cc(-n2cnc3ccc(OC[C@@H](O)CO)cc32)sc1C(N)=O)c1ccccc1Cl
inhibition [1]: -0.26%
inhibition [2]: -0.24%
inhibition [3]: 1.09%
inhibition [4]: -0.9%
inhibition [5]: 0.85%
inhibition [6]: -1.05%
inhibition [7]: 2.03%
inhibition [8]: -1.17%
inhibition [9]: 0.36%
inhibition [10]: 0.81%
inhibition [11]: 1.51%
inhibition [12]: -1.65%
inhibition [13]: 0.06%
inhibition [14]: -2.27%
inhibition [15]: -0.2%
inhibition [16]: -0.02%
inhibition [17]: -0.19%
inhibition [18]: -1.09%
inhibition [19]: -8.23%
inhibition [20]: 0.14%
